Data reported in the supplement of paper PMC6555819.

Experiments:
Assay in all cases: PBM binding z-score (relative to random genomic background probes); higher = stronger binding; sequences stand for … in GC…GCGATTGACAGCGTAGAATGAAGG
[1] = test system: FXR:RXRa (NR concentration 270 nM, RXRa partner concentration 90 nM)
Summary of the method: (§1)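 Random background probes are the reference for binding z-scores. These scores derive from regression-normalized fluorescence on custom Agilent 4×180K protein-binding microarrays incubated 1 h with ligand-free nuclear receptor dimers. Binding was detected with antibodies against each partner (one per run).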

[2] = test system: LXRa:RXRa (NR concentration 270 nM, RXRa partner concentration 90 nM)
Summary of the method: as §1

[3] = test system: LXRa homodimer (NR concentration 270 nM)
Summary of the method: as §1

[4] = test system: LXRb:RXRa (NR concentration 270 nM, RXRa partner concentration 90 nM)
Summary of the method: as §1

[5] = test system: LXRb homodimer (NR concentration 270 nM)
Summary of the method: as §1

[6] = test system: PPARa:RXRa (NR concentration 270 nM, RXRa partner concentration 90 nM)
Summary of the method: as §1

[7] = test system: PPARg:RXRa (NR concentration 180 nM, RXRa partner concentration 90 nM)
Summary of the method: as §1

[8] = test system: PPARg:RXRa 270nM:90nM, anti-RXR (NR concentration 270 nM, RXRa partner concentration 90 nM)
Summary of the method: as §1

[9] = test system: PPARg:RXRa 30nM:10nM, anti-RXR (NR concentration 30 nM, RXRa partner concentration 10 nM)
Summary of the method: as §1

[10] = test system: PPARg:RXRa 90nM:30nM, anti-RXR (NR concentration 90 nM, RXRa partner concentration 30 nM)
Summary of the method: as §1

[11] = test system: PPARg:RXRa DBDmut IVT, anti-RXR (DBD mutation: RXRa K156A/R161A, NR concentration 270 nM, RXRa partner concentration 90 nM)
Summary of the method: as §1

[12] = test system: PPARg:RXRa IVT, anti-PPARg (NR concentration 270 nM, RXRa partner concentration 90 nM)
Summary of the method: as §1

[13] = test system: PPARg DBDmut:RXRa IVT, anti-PPARg (DBD mutation: PPARg1 K132A/R137A, NR concentration 270 nM, RXRa partner concentration 90 nM)
Summary of the method: as §1

[14] = test system: PPARg DBDmut IVT, anti-PPARg (DBD mutation: PPARg1 K132A/R137A, NR concentration 270 nM)
Summary of the method: as §1

[15] = test system: PPARg homodimer (NR concentration 180 nM)
Summary of the method: as §1

[16] = test system: PXR:RXRa (NR concentration 270 nM, RXRa partner concentration 90 nM)
Summary of the method: as §1

[17] = test system: PXR homodimer (NR concentration 270 nM)
Summary of the method: as §1

[18] = test system: RARa:RXR (NR concentration 270 nM, RXRa partner concentration 90 nM)
Summary of the method: as §1

[19] = test system: RARa homodimer (NR concentration 270 nM)
Summary of the method: as §1

[20] = test system: RARb:RXRa (NR concentration 270 nM, RXRa partner concentration 90 nM)
Summary of the method: as §1

Sequence	PBM binding z-score [1]	PBM binding z-score [2]	PBM binding z-score [3]	PBM binding z-score [4]	PBM binding z-score [5]	PBM binding z-score [6]	PBM binding z-score [7]	PBM binding z-score [8]	PBM binding z-score [9]	PBM binding z-score [10]	PBM binding z-score [11]	PBM binding z-score [12]	PBM binding z-score [13]	PBM binding z-score [14]	PBM binding z-score [15]	PBM binding z-score [16]	PBM binding z-score [17]	PBM binding z-score [18]	PBM binding z-score [19]	PBM binding z-score [20]
AGAACGAGGCCAATGAGTTGATAGCACGGGTGGC	-0.177	-0.455	-0.576	-0.817	-0.913	0.0353	0.81	-0.06	-0.388	0.093	1.54	0.862	0.703	0.331	-0.093	0.214	0.741	-0.114	0.0259	0.946
CAAACTAGGTAACAGAGGTCAAAGTCCGTGCGTA	5.29	6.1	7.34	5.38	1.74	5.84	6.67	6.35	3.97	5.74	6.99	6.88	1.9	1.28	4.37	6	3.25	6.67	1.62	4.11
CATACAGGGTCAGCTGGGCCAGAGTAGGGACGGC	4.32	3.28	-0.0929	2.08	0.0372	4.46	2.85	3.35	0.594	2.16	1.23	2.66	0.246	0.292	1.52	2.22	-0.145	2.81	0.258	4.08
ACTAGTTGGTTAGCTGAGGTCACACACAATTCGG	2.92	3.56	3.63	3.49	0.944	3.95	1.63	2.35	0.884	1.41	0.671	2.34	0.586	0.524	3.15	5.03	2.31	4.59	1.66	3.06
CAAACTAGGTCACATAGGTCAAAGTCCGTGCGTA	6.12	5.33	4.86	5.05	1.48	5.74	9.47	7.44	6.05	7.51	8.33	8.57	3	4.3	4.12	5.04	4	5.51	2.09	4.7
ATATGTAGGTTAGCTGGGGTGATTCAGACTAGGC	2.08	0.979	0.289	1.32	0.553	2.85	3.26	2.89	0.853	1.94	6.78	5.76	1.88	1.63	1	1.55	0.409	1.31	1.29	1.07
TCTATTAGTTGAAGGGCAACTGACGAGTCCGTTT	0.705	0.726	0.328	0.815	0.416	1.09	0.086	2.28	3.74	3.07	2.25	0.905	0.468	0.573	0.905	0.88	0.479	1.08	1.44	1.6
ATATGTAGGTTAGTTGGGGTCATTCAGACTAGGC	5	6.61	5.82	5.76	1.94	5.47	5.44	5.32	2.72	4.54	6.81	5.83	2.02	2.15	3.78	6.79	7.04	5.99	2.35	3.21
CTACCAAGGTGAACAAGGTAGTTGATTACTATTC	0.29	0.269	-0.28	0.647	-0.774	1.19	0.675	0.808	0.0377	0.215	2.65	2.48	0.56	0.814	0.0631	0.0464	-0.0276	0.456	-0.151	1.53
TGAATGAGGTTAAGGATCAGGGAACGTGGCGTCG	1.99	1.74	-0.343	1.01	0.386	3.28	3.12	4.57	2.71	4.12	1.6	2.61	0.781	-0.105	0.99	1.08	-0.0179	2.08	0.367	2.03
GCAGACAGCTGAAACGCAGGTAACTCAGGGTGGC	-0.689	-0.548	-0.369	-1.06	-1.49	-0.559	0.436	-0.461	-0.695	-0.928	-0.593	-0.619	-0.401	-0.834	-1.24	-0.942	-0.526	-0.648	-0.637	-0.402
TCAGACGGGTGAAGGTAACTCAGGTACGCAGTCG	0.211	1.12	-0.137	0.138	-0.885	1.02	0.625	1.66	2.83	2.17	1.98	0.818	-0.457	-0.479	0.581	0.181	-0.137	0.411	-0.487	0.641
CCTTCCGGGTCACGAGGTTATAGCACGACGAGCG	5.95	4.51	0.67	3.92	0.139	5.88	7.46	6.88	3.82	6	5.56	6.43	0.639	-0.0446	2.53	4.81	0.436	5.82	0.661	4.55
ATACCAAGGTGATCGGGAGGTCGTTGATACTAAC	1.36	0.921	0.848	1.34	0.329	1.55	0.591	0.404	0.193	0.12	0.345	1.15	0.229	0.179	1.3	2.92	1.26	2.08	0.622	1.31
